Compound activity (PubChem)
fixLJ activator: increases Burkholderia fixLJ two-component signaling | z-score (test concentration not listed) | B. multivorans fixK-promoter GFP reporter, 18 h; stronger effect = higher value | hit rate 0.3% among 29,000;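 active = replicate mean overnight rise in green fluorescent reporter signal, 3 or more SD over negative controls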
Of the large screens only hits and unclear results are named; the others gave an inactive call. This excerpt belongs to a sample that is enriched for hits.

Cc1nn(C)c(C)c1CCC(=O)NCC(c1ccccn1)N1CCOCC1 (centres undefined)	none
O=C(C1CCCCCC1)N1CC(O)C(Cc2cnccn2)C1 (centres undefined)	none
CN1CCN(CC2CCCN(c3nnnn3-c3ccccc3)C2)CC1 (centres undefined)	none
CCCOc1ccccc1C(=O)N1CC(C(=O)O)C2(CCOCC2)C1 (centres undefined)	none
COc1ccc(-n2cccn2)cc1S(=O)(=O)NCc1noc(C(C)C)n1	none
CCN(Cc1ccncc1)C(=O)C1CCC(=O)N(CCN2CCOCC2)C1 (centres undefined)	none
NCC(=O)N1CCC2(CC1)OCCc1cc(C(=O)NCC3CCOC3)sc12 (centres undefined)	none
Cn1nc(CNC(=O)C2CCCCn3nnnc32)c2c(Cl)cccc21 (centres undefined)	fixLJ activator 3.3
Cc1ccc(NC(=O)c2ccccc2Br)c(C(=O)c2ccccc2)c1	none
NC(=O)C1CC=CCC1NC(=O)c1ccc(Cn2cccn2)o1 (centres undefined)	none
O=C(Cc1c(F)cccc1Cl)N1CCCN(C(=O)c2ccc[nH]c2=O)CC1	none
CCOc1ccc(-n2c(=O)c3c(C)c(C)sc3n(CC(=O)N(CC)Cc3ccccc3)c2=O)cc1	none
COc1ccccc1NC(=O)CSc1oc(-c2ccco2)nc1S(=O)(=O)c1ccc(C)cc1	none
O=C(O)Cn1ccc(C2CCCN(Cc3cc4ccccc4[nH]3)C2)n1 (centres undefined)	none
COc1ccc(OC)c(CN2CCC3(CC2)CC(C(=O)O)N(C(C)=O)C3)c1 (centres undefined)	none
COc1ccccc1NC(=O)CSc1oc(-c2cccs2)nc1S(=O)(=O)c1ccc(Br)cc1	none
CN1C(C(=O)c2ccccc2)=C(NC(=O)c2ccc(F)cc2)c2ccccc2S1(=O)=O	fixLJ activator 7.46
O=C(Cn1ncc2c3ccccc3n(Cc3ccccc3F)c2c1=O)N1CCCCC1	none
COc1cccc(NC(CNS(=O)(=O)c2ccc(Cl)cc2)c2ccccc2)c1 (centres undefined)	fixLJ activator 4.19
CCCCCCc1cc2cc(-c3nnc(-c4ccc(C)cc4)o3)c(=O)oc2cc1O	fixLJ activator 8.6
COc1ccc(CNC(=O)c2cc(Nc3ccc(OC)cc3OC)nc3ccccc23)cc1	none
CN(Cc1cnn(-c2ccc(F)cc2)c1)C(=O)c1ccc(-c2ccncc2)[nH]c1=O	none
